# Data taken from the supplement of paper PMC11018630.
# Where a name gives a salt, the structure may show the parent alone. ± gives the standard deviation of the averaged measurements. In all, about 1,100 compounds were measured (“day of extracellular matrix detachment from plate”: median about 16, lowest 2% from about 10 on). Shown is part of a subset that was picked to be rich in the lowest values. Where a SMILES comes first, the peptide text is derived from it. Bridges are numbered along the chain shown (N, C = ends). [ ]: non-standard residue; d: D form. Orn = NCCC[C@H](N)C(=O)O; Mpa = O=C(O)CCS
# Test system: RDEB dermal fibroblasts EB71
# Test: day of extracellular matrix detachment from plate (days); higher = delayed detachment (less fibrotic matrix)
# Conditions: compound concentration: 10 uM
row,Structure (SMILES),day of extracellular matrix detachment from plate
1,O=C(O)CCCN1CCC(O[C@@H](c2ccc(Cl)cc2)c2ccccn2)CC1 [Bepotastine Besilate],18.7 ± 4
2,CCOc1ccc(C[C@H]2NC(=O)CCSSC[C@@H](C(=O)N3CCC[C@H]3C(=O)N[C@@H](CCCN)C(=O)NCC(N)=O)NC(=O)[C@H](CC(N)=O)NC(=O)[C@H]([C@@H](C)O)NC(=O)[C@H]([C@@H](C)CC)NC2=O)cc1 [Atosiban Acetate] ([Mpa][dY](Et)ITNCP[Orn]G-NH2; disulfide 1-6),19 ± 3
3,C=C1c2cccc(O)c2C(=O)C2=C(O)[C@]3(O)C(=O)C(C(N)=O)=C(O)[C@@H](N(C)C)[C@@H]3[C@@H](O)[C@H]12 [Methacycline HCl],17 ± 1.7
4,C[C@]12C=CC(=O)C=C1CC[C@@H]1[C@@H]2C(=O)C[C@@]2(C)[C@H]1CC[C@]2(O)C(=O)CO [Prednisone],10.3 ± 1.1
5,C[C@H]1C[C@@H]2[C@H](C(=O)C[C@@]3(C)[C@H]2CC[C@]3(O)C(=O)CO)[C@@]2(C)C=CC(=O)C=C12 [Methylprednisone],18.3 ± 4
6,C[C@H]1C[C@H]2[C@@H]3CCC4=CC(=O)C=C[C@]4(C)[C@H]3C(=O)C[C@]2(C)[C@@]1(O)C(=O)CO [Meprednisone],18.3 ± 8.1
7,CCOC(=O)C1=C[C@@H](OC(CC)CC)[C@H](NC(C)=O)[C@@H](N)C1 [Oseltamivir Phosphate],20 ± 1.7
8,OC1(c2ccc(Cl)c(C(F)(F)F)c2)CCN(CCCC(c2ccc(F)cc2)c2ccc(F)cc2)CC1 [Penfluridol],25.5 ± 5
9,Cc1nc(C)c(Cl)c(O)c1Cl [Clopidol],18 ± 1.7
10,NC(=O)N1CCC(CC(=O)N2CCC([C@H]3c4ncc(Br)cc4CCc4cc(Cl)cc(Br)c43)CC2)CC1 [Lonafarnib],25
11,CCOC(=O)C1=C(C)NC(C)=C(C(=O)OCC)C1c1ccccc1/C=C/C(=O)OC(C)(C)C [Lacidipine],19.3 ± 6.3
12,CCC(=O)NCC[C@@H]1CCc2ccc3c(c21)CCO3 [Ramelteon],9.67 ± 1.1
13,Cc1ccc(C(=O)c2ccc(CC(=O)O)n2C)cc1 [Tolmetin Sodium],19.3 ± 1.1
14,Clc1cccc(Cl)c1NC1=NCCN1 [Clonidine HCl],11 ± 1.7
15,COc1nc(C)nc(Cl)c1NC1=NCCN1 [Moxonidine],10 ± 1.7
16,O=S(=O)(O)CCCS(=O)(=O)O [Eprodisate (disodium)],18
17,FC(F)(F)c1ccc(/C=C/c2nc(COc3ccc(CCCCn4ccnn4)cc3)co2)cc1 [Mubritinib (TAK 165)],15.7 ± 6.3
18,Cc1nc(C(=O)NCC(=O)O)c(O)c2ccc(Oc3ccccc3)cc12,23.7 ± 2.3
19,Nc1nc(=O)c2nc(CNc3ccc(C(=O)N[C@@H](CCC(=O)O)C(=O)O)cc3)cnc2[nH]1 [Folic acid],17
20,O=C1CCc2cc(OCCCCc3nnnn3C3CCCCC3)ccc2N1 [Cilostazol],10.3 ± 1.1
21,O=C1CCc2ccc(OCCCCN3CCN(c4cccc(Cl)c4Cl)CC3)cc2N1 [Aripiprazole],19.3 ± 6.3
22,Cn1nnc2c(C(N)=O)ncn2c1=O [Temozolomide],9.67 ± 1.1

row,Structure (SMILES),day of extracellular matrix detachment from plate
1,Nc1c(CC(=O)O)cccc1C(=O)c1ccc(Br)cc1 [Bromfenac Sodium],13
2,CC1(C)S[C@@H]2[C@H](NC(=O)[C@H](NC(=O)N3CCN(S(C)(=O)=O)C3=O)c3ccccc3)C(=O)N2[C@H]1C(=O)O [Mezlocillin Sodium],13
3,Cc1cccc(-c2nn3c(c2-c2ccnc4ccc(C(N)=O)cc24)CCC3)n1,29.5 ± 9.2
4,CCN(CCCc1ccccc1)CCCc1ccccc1 [Alverine Citrate],18
5,C=CCc1cc(OC)c(O)c(C(=O)NCCO)c1 [Alibendol],15.7 ± 6.3
6,Nc1ccc(/N=N/c2ccccc2)c(N)n1 [Phenazopyridine HCl],13
7,C[C@@H](NCCCc1cccc(C(F)(F)F)c1)c1cccc2ccccc12 [Cinacalcet HCl],12.3 ± 1.1
8,NS(=O)(=O)c1ccc(C(=O)O)cc1 [Carzenide],12.3 ± 2.3
9,CC[C@H](C)C(=O)O[C@H]1C[C@H](O)C=C2C=C[C@H](C)[C@H](CC[C@@H](O)C[C@@H](O)CC(=O)O)[C@H]21 [Pravastatin sodium],20 ± 1.7
10,O=C(NC(Cc1cc(=O)[nH]c2ccccc12)C(=O)O)c1ccc(Cl)cc1 (centres undefined) [Rebamipide],15.7 ± 6.3
11,CC1(C)[C@@H](OC(=O)CCC(=O)O)CC[C@]2(C)[C@H]3C(=O)C=C4[C@@H]5C[C@@](C)(C(=O)O)CC[C@]5(C)CC[C@@]4(C)[C@]3(C)CC[C@@H]12 [Carbenoxolone Sodium],13
12,CC[C@H](C)C[C@H](C)CCCCCCCCC(=O)N[C@H]1C[C@@H](O)[C@@H](NCCN)NC(=O)[C@@H]2[C@@H](O)CCN2C(=O)[C@H]([C@H](O)CCN)NC(=O)[C@H]([C@H](O)[C@@H](O)c2ccc(O)cc2)NC(=O)[C@@H]2C[C@@H](O)CN2C(=O)[C@H]([C@@H](C)O)NC1=O [Caspofungin Acetate],18
13,CC(CCc1ccc(O)cc1)NCC(O)c1ccc(O)cc1 (centres undefined) [Ractopamine HCl],13
14,N#CC[C@H](C1CCCC1)n1cc(-c2ncnc3[nH]ccc23)cn1,16
15,Cc1cn(-c2cc(NC(=O)c3ccc(C)c(Nc4nccc(-c5cccnc5)n4)c3)cc(C(F)(F)F)c2)cn1 [Nilotinib (AMN-107)],30.5 ± 6
16,O=c1oc2c(O)c(O)cc3c(=O)oc4c(O)c(O)cc1c4c23 [Ellagic acid],10.3 ± 1.1
17,CCN1CCN(C(=O)N[C@@H](C(=O)N[C@@H]2C(=O)N3C(C(=O)O)=C(CSc4nnnn4C)CS[C@H]23)c2ccc(O)cc2)C(=O)C1=O [Cefoperazone],10.3 ± 1.1
18,CCN1CCN(C(=O)N[C@@H](C(=O)N[C@@H]2C(=O)N3[C@@H]2SC(C)(C)[C@@H]3C(=O)O)c2ccccc2)C(=O)C1=O [Piperacillin Sodium],13
19,CO/N=C(\C(=O)N[C@@H]1C(=O)N2C(C(=O)O)=C(CSc3nnnn3C)CS[C@H]12)c1csc(N)n1 [Cefmenoxime hydrochloride],18 ± 1.4
20,CCCCCCCCCC(=O)N[C@@H](Cc1c[nH]c2ccccc12)C(=O)N[C@H](CC(N)=O)C(=O)N[C@@H](CC(=O)O)C(=O)N[C@@H]1C(=O)NCC(=O)N[C@@H](CCCN)C(=O)N[C@@H](CC(=O)O)C(=O)N[C@H](C)C(=O)N[C@@H](CC(=O)O)C(=O)NCC(=O)N[C@H](CO)C(=O)N[C@@H]([C@H](C)CC(=O)O)C(=O)N[C@@H](CC(=O)c2ccccc2N)C(=O)O[C@@H]1C [Daptomycin],22
21,NC(=O)[C@@H]1CSSCCC(=O)N[C@@H](CCCCN=C(N)N)C(=O)NCC(=O)N[C@@H](CC(=O)O)C(=O)N[C@@H](Cc2c[nH]c3ccccc23)C(=O)N2CCC[C@H]2C(=O)N1 [Eptifibatide Acetate],22
22,CC(C)[C@H]1C(=O)N[C@@H](CCCNC(=N)N)C(=O)NCC(=O)N[C@@H](CC(=O)O)C(=O)N[C@H](Cc2ccccc2)C(=O)N1C [Cilengitide],6
